# Hits are enriched below; roughly 1.6% of the tested compounds scored in any of these assays.
# KCNQ2 pot: potentiators of rat KCNQ2 potassium channel | CHO-K1 KCNQ2, FluxOR thallium flux fluorescence; hits give high values | B-score at 10 µM | actives 0.54% (n = 310,000);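 active = fluorescence ratio B-score at least 3 SD of library B-scores, with initial fluorescence B-score within 3 of them, cut at about 5.3 in these data; same plate scores as AID 2156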;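 also: B-score of peak minus minimum over baseline fluorescence ratio after K+ and Tl+ stimulus; positive B-score means potentiation of KCNQ2 with more thallium influx and brighter signal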
# Target sequence (O88943 whole entry, looked up): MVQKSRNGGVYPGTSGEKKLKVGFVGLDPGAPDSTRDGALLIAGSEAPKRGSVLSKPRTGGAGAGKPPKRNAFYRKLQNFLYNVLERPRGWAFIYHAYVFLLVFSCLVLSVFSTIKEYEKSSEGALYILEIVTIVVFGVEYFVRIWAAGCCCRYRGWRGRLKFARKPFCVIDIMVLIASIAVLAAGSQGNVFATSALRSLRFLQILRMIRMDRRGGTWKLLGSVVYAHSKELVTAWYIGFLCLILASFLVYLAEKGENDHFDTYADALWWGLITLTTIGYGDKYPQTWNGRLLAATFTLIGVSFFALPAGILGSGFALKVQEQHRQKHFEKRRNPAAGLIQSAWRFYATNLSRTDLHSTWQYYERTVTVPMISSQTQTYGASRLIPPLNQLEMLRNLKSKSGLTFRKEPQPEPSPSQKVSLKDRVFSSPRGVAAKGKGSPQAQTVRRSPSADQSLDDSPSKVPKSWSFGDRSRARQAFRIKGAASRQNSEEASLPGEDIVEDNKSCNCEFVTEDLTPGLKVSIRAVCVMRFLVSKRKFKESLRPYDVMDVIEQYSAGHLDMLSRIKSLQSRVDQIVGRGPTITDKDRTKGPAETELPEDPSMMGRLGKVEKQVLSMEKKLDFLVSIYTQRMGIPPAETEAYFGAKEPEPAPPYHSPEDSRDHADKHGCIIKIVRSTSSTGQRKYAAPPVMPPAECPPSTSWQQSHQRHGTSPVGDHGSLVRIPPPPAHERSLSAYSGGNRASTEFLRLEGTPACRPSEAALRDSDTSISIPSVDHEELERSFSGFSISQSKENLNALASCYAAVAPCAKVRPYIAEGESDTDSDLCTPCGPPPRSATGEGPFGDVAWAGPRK
# KCNQ2 block: blocks the rat KCNQ2 potassium channel. O88943. CHO-K1 KCNQ2, FluxOR thallium flux, 20 min; hits give low values. B-score at 10 µM. actives 1.1% (n = 310,000);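 active = fluorescence ratio B-score at most minus 3 library SDs, with starting brightness B-score within 2 library SDs, cut at about -5.5 in these data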
# Active calls of the source: *; i = inactive; / = not tested or not shown.
SMILES,KCNQ2 pot,KCNQ2 block
COC(=O)c1cccc(OCC(O)Cn2ccnc2)c1 (configuration not stated),/,i
O=C(c1sc2ccccc2c1Cl)N1CCN(CCc2ccccn2)CC1,/,i
COc1cc(/C=C2\SC(=S)N(CCC(=O)Nc3cccc(O)c3)C2=O)cc(OC)c1OC,0.32,i
O=c1c2cc(-c3ccccc3)sc2ncn1/N=C/c1ccco1,-5.9,-5.9*
CCN(C(=O)COC(=O)c1cc(=O)c2ccccc2o1)c1c(N)n(Cc2ccccc2)c(=O)[nH]c1=O,0.13,i
Nc1cc(Oc2ccc(F)cc2F)cc([N+](=O)[O-])c1,/,i
Cc1cccc(N(C(=O)c2csnn2)C(C(=O)NCc2ccccc2)c2ccc(C)o2)c1 (configuration not stated),/,i
O=C(NC(Nc1nc2ccc([N+](=O)[O-])cc2s1)(C(F)(F)F)C(F)(F)F)c1ccccc1Cl,-10,-10*
COc1cccc(CNC(=O)Nc2cccs2)c1,5.7*,i
CC(=O)O[C@@H]1[C@@H](O)[C@@H](O)[C@H](Oc2c(-c3ccc(O)cc3)oc3c(CC=C(C)C)c(O)cc(O)c3c2=O)O[C@H]1C,-10,-10*
CC(NC(=O)Cc1ccsc1)c1ccc(F)cc1 (configuration not stated),/,i
CN(C)S(=O)(=O)c1cccc(NC(=S)NN=C(Cc2ccccc2)Cc2ccccc2)c1,/,i
COc1ccc(CNCc2cccc(Cl)c2)cc1,0.35,i
Cc1ccc(S(=O)(=O)N(C)CC(=O)N2CCCCCC2)cc1,0.46,i
O=C(NCCCN1CCOCC1)c1cc(Cl)ccc1OCc1ccccc1,/,i
Cc1ccc(C)c2nc(SCC(=O)N3CCCc4ccccc43)c(C#N)cc12,-7.7,-7.7*
COC(=O)c1cccnc1NC(=S)NC1CCCCC1,7.7*,i
CC(=O)c1ccccc1C(=O)N1CCCC(C(=O)c2ccc(C(F)(F)F)cc2)C1 (configuration not stated),0.79,i
COc1ccc(OCCC(=O)Nc2ccccc2)cc1,/,i
COc1cc(N/N=C(\C)c2ccc(N)cc2)nc(-c2ccccc2)n1,-6.8,-6.8*
Cc1ccc([N+](=O)[O-])cc1NC(=O)CN(C1CCCCC1)S(=O)(=O)c1ccc(Cl)cc1,-7.9,-7.9*
COc1ccc(CCC(C)NCc2ccc(Cl)c(Cl)c2)cc1 (configuration not stated),/,i
Cc1ccc(S(=O)(=O)c2nc(-c3ccc(F)cc3)oc2N2CCOCC2)cc1,/,i
COc1ccccc1C(CC(=O)Nc1ccc(Cl)cc1)c1ccc(OC(C)C)cc1 (configuration not stated),/,i
CC(=O)N1c2ccccc2C(C)(c2ccccc2)CC1(C)C (configuration not stated),/,i
SMILES,KCNQ2 pot,KCNQ2 block
Cc1cc(C)c2c(NC(=O)CCl)nn(C)c2n1,0.1,i
CC(=O)C1=C(c2ccccc2)NC(=O)NC1c1ccccc1 (configuration not stated),0.49,i
CCCC(=Nc1ccccc1OC)C1=C(O)CC(c2ccccc2)CC1=O (configuration not stated),/,i
CCCCN(CCCC)C(=S)NC(=O)c1ccccc1Cl,19*,i
CCOC(=O)c1c(C)[nH]c(C(=O)OCc2ccccc2F)c1C,0.79,i
O=C(Nc1nnc(-c2ccc(F)cc2)o1)c1cc(Cl)sc1Cl,16*,i
COc1cccc(CNC(=O)c2ccccc2NC(=O)C2=C(C)OCCS2)c1,0.71,i
Oc1ccc(Br)cc1-c1ccn[nH]1,12*,i
O=C(CCc1nc2ccccc2[nH]1)Nc1ccc(F)cc1,/,i
Cc1onc(-c2c(Cl)cccc2Cl)c1C(=O)c1ccc(F)cc1,6.8*,i
COc1cc(NC(=S)NCCc2c[nH]c3ccccc23)c(OC)cc1Cl,/,i
COc1cc(C(=O)N(Cc2ccccc2)c2cccc(C)c2)ccc1OC(F)F,/,i
O=C(N1CCN(c2cccc(Cl)c2)CC1)C1(S(=O)(=O)c2ccc(Cl)cc2)CC1,/,i
Cc1ccc(N2C(=O)c3cccc4c(Oc5ccccc5[N+](=O)[O-])ccc(c34)C2=O)c(C)c1,-6,-6*
CCN1/C(=C/C=C/C=C/c2sc3ccccc3[n+]2CC)Sc2ccccc21,-21,-21*
CC(C)CC(NC(=O)C(NC(=O)C1OC2OC(C)(C)OC2C2OC(C)(C)OC12)C(C)C)C(=O)O (configuration not stated),/,i
Cc1ccccc1C(=O)N1CCC(C(=O)N(C)CC(=O)Nc2cccc(F)c2)CC1,1.4,i
CC1(C)CC(=O)c2cnc3c(C#N)cnn3c2C1,/,i
COc1cc(/C=C2\SC(N3CCC(C)CC3)=NC2=O)ccc1O,/,i
O=C(NCCCN1CCCC1=O)c1ccc2c(=O)n(-c3ccccc3F)c(=S)[nH]c2c1,1.7,i

# Screening data: PubChem BioAssay, Johns Hopkins Ion Channel Center
